# According to PubChem BioAssay (NCATS):
# Records with an inconclusive call do not appear. Active and inactive are the calls of the source. Calls come from the whole dose curve; as a rule, active = well fitted inhibition curve with a large enough effect; inconclusive = small, poorly fitted or top-dose-only effect, or effect the other way; inactive = flat fitted curve, though single readings scatter.
# Target: ATP-dependent 6-phosphofructokinase (Trypanosoma brucei brucei) (UniProt O15648)
# Test: qHTS Assay to Find Inhibitors of T. brucei phosphofructokinase: hit validation (AID 492961);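 note: luminescence reports ADP formed as PFK phosphorylates fructose-6-phosphate with ATP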
# Conditions: T. brucei PFK, ADP-Glo luminescence; series mostly up to 51.4 µM; activity change, negative = inhibition: at the top concentration
# Summary of the method: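 Compounds titrated; %activity normalized to 0x and 1x enzyme controls, curve-fitted. Readout: ADP-Glo luminescence after 45 min room-temperature reaction of 1.25 nM PFK, 0.1 mM ATP, 0.5 mM F6P, pH 8.0.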
# % is set by controls: 0 for no effect and ±100 for the full control effect.
# ATP-dependent 6-phosphofructokinase (Trypanosoma brucei brucei), sequence (O15648 whole entry, looked up): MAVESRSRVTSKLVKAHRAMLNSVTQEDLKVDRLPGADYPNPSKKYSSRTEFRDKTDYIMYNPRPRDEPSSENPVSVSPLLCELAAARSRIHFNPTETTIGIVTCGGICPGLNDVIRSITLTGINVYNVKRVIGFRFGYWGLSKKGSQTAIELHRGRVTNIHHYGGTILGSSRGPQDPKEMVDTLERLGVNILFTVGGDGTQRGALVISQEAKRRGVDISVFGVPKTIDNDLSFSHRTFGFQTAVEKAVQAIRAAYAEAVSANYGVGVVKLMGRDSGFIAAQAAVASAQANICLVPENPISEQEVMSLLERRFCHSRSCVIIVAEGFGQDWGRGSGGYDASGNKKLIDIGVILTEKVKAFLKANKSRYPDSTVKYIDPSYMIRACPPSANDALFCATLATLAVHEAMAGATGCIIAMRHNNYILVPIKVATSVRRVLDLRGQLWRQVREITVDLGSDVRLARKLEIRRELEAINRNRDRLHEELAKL
row,Structure (SMILES),"activity change, negative = inhibition"
1,NCCCC[C@H](N[C@@H](CCc1ccccc1)C(=O)O)C(=O)N1CCC[C@H]1C(=O)O,1.35% [at 24.3 µM] (inactive)
2,Cc1c(C)n(Cc2ccccc2)c2ccc(C(=O)OCCN(C)C)cc12,-5.3% (inactive)
3,CCOc1ccc2nc3cc(N)ccc3c(N)c2c1,2.33% (inactive)
4,CC(C)=CCC1C(=O)N(c2ccccc2)N(c2ccccc2)C1=O,12.4% (inactive)
5,COC(=O)[C@@H]1CC2=CC(=O)CC[C@]2(C)[C@@]23O[C@@H]2C[C@@]2(C)[C@@H](CC[C@@]24CCC(=O)O4)[C@H]13,-1.58% (inactive)
6,CCN1CCCC1=O,5.29% (inactive)
7,CCN(CC)CCNC(=O)COc1ccc(Cl)cc1,16.8% (inactive)
8,CC(=O)N(O)CCCCCNC(=O)CCC(=O)N(O)CCCCCNC(=O)CCC(=O)N(O)CCCCCN,-10.3% [at 24.3 µM] (inactive)
9,CN1CCC[C@@H]1c1cccnc1,-0.815% (inactive)
10,O=C(O)CNC(=O)c1ccccc1,4.67% (inactive)
11,CCOC(=O)COc1ccc2c(C)c(CCN(CC)CC)c(=O)oc2c1Cl,1.2% (inactive)
12,OC(CCN1CCCCC1)(c1ccccc1)c1ccccc1,-0.846% (inactive)
13,CCC(=O)c1c(O)cc(O)cc1O,-1.13% (inactive)
14,CCN(CC)C(=O)N1CCN(C)CC1,-4.61% [at 24.3 µM] (inactive)
15,NC(=O)C(=O)N/N=C/c1ccc([N+](=O)[O-])o1,2.4% (inactive)
16,O=C(CCCN1CCC(O)(c2ccc(Br)cc2)CC1)c1ccc(F)cc1,4.06% [at 24.3 µM] (inactive)
17,CCCCCC=CCC=CCCCCCCCC(=O)OCC,12.9% (inactive)
18,CN1C(CCl)Nc2cc(Cl)c(S(N)(=O)=O)cc2S1(=O)=O (stereo not drawn),-5.64% (inactive)
